Inconclusive results are not listed. Where a call stands in place of a potency, no number is given. Activity calls are given as the source filed them. Unless noted, calls come from the whole dose curve; as a rule, active = well fitted curve in the direction sought with a large enough effect; inconclusive = small, poorly fitted or top-dose-only effect, or another doubt; inactive = no such curve, though single readings can be large; an effect the other way counts as inactive or inconclusive.
Tests used:
[1] = qHTS to identify inhibitors of the type 1 interferon - major histocompatibility complex class I in skeletal muscle: primary screen against the NCATS LOPAC collection (AID 1347405);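 note: lytic HiBiT luminescence reporting HLA-B protein level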; note: potency is the fitted concentration of half-maximal effect
Summary of the method: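 Cells: C25cl48 human myoblasts, HiBiT-tagged HLA-B*08:01, stimulated with IFN-beta 4.0 ng/ml. Compounds are titrated 1:4.3 over 7 points from 46 uM final and incubated 24 hrs; endogenous MHC class I is quantified by HiBiT lytic luminescence.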

[2] = qHTS for inhibitors of adenylyl cyclases using a fission yeast platform: a pilot screen against the NCATS LOPAC library (AID 1347410)
Summary of the method: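 S. pombe CHP2027 (AC9-GNAS-PDE4D2) carrying a PKA-repressed fbp1-GFP reporter was exposed to LOPAC compounds (final up to 57 µM) for 18 h at 30C in the dark, in EMM with histidine, lysine and uracil; GFP gain-of-signal read by laser scanning cytometry.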

[3] = Validation qHTS assay for inhibitors of Activation Induced Cytidine Deaminase (AID): UDG Counterscreen signal (AID 1347427)
Summary of the method: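 Counterscreen read of UDG activity (2 U/mL, 4/3x) in the FRET deamination format with AID (1 uM, 4/3x), DJC20/DJC23 substrates (250 nM, 4x), 4 h at room temperature. NaOH stop, fluorescence at 560 ex/665 em.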

[4] = molecular target: Single-stranded DNA cytosine deaminase (Homo sapiens) (UniProt Q9GZX7); test: Validation qHTS assay for inhibitors of Activation Induced Cytidine Deaminase (AID): AID signal (AID 1347429); note: potency is the fitted concentration of half-maximal effect
Summary of the method: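 In this coupled qHTS, AID deaminates a FRET-labelled ssDNA substrate in the presence of UDG over 4 hr at room temperature. Compounds span up to 114 uM final.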

[5] = Primary qHTS for inhibitors of La Crosse Virus (LACV) - induced cell death in SH-SY5Y cells (AID 1508616);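 note: top concentration of the series differs between compounds; higher means more rescue of cells from virus-induced death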
Summary of the method: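 Readout was luminescence from ATPLite 1step added after a 6-day LACV infection (0.01 MOI) of SH-SY5Y cells that had received pin-transferred compound 24 hr after seeding.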

[6] = molecular target: Calcium and integrin-binding protein 1 (Homo sapiens) (UniProt Q99828); test: Validation qHTS for Identification of Calcium Integrin Binding protein 1 (CIB1) Competitor (AID 1508618)
Summary of the method: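 CIB1-GST (1 uM final) in 5 mM HEPES pH 7.4, 125 mM NaCl, 5 mM CaCl2, 0.01% Tween20 was preincubated 15 min at room temperature with compound (up to 114 uM), then FITC-alphaIIb peptide (100 nM) added for 15 min; fluorescence polarization read.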

[7] = qHTS to identify inhibitors of the type 1 interferon - major histocompatibility complex class I in skeletal muscle: primary screen against the NCATS Mechanism Interrogation Plate v5.0 (MIPE) Libary (AID 1347411); note: nearly all actives have a fitted effect of over 65% in size
Summary of the method: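 Cells were genome-edited human myoblasts carrying a HiBit tag on endogenous HLA-B. They were treated with IFN-beta (4.0 ng/ml) and titrated compounds (top 46 uM) for 24 hrs before lytic HiBiT detection.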

[8] = qHTS for inhibitors of Rabies Virus screened against the NCATS CANVASS Library (AID 1347402; calls by dose curve; note: series mostly up to about 46 µM)
[9] = Primary qHTS for Huh7 cytotoxicity: counterscreen for inhibitors of MERS-S pseudotyped particle cell entry (AID 1479147; calls by dose curve); conditions: outcome: dose series up to 57.1 µM unless noted
[10] = Primary qHTS for inhibitors of MERS-S pseudo-typed particle cell entry (AID 1479149; calls by dose curve; note: nearly all actives have a fitted effect of over 60% in size); conditions: outcome: dose series up to 57.1 µM unless noted
[11] = Primary qHTS for Vero E6 cytotoxicity: counterscreen for inhibitors of SARS-S pseudo-typed particle cell entry (AID 1479150; calls by dose curve)
[12] = molecular target: Calcium and integrin-binding protein 1 (Homo sapiens) (UniProt Q99828); test: Primary qHTS for Identification of Calcium Integrin Binding Protein 1 (CIB1) Competitor (AID 1508620);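 note: GST tagged CIB1 binding a fluorescein labelled alphaIIb integrin peptide tracer; top concentration of the series differs between compounds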
Summary of the method: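 Fluorescence polarization competition: GST-tagged CIB1 (1 uM final) preincubated with compound 15 min at room temperature, then FITC-labelled alphaIIb peptide (100 nM final) added. After 15 min at room temperature, polarization read at Ex 480/Em 540.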

[13] = Redox Reaction Profiling qHTS: Assay Interference Panel against the NCATS CANVASS Library (AID 1347401)
Summary of the method: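 Compounds in 11-point series incubated with 5 uM resazurin and 200 uM DTT in 50 mM HEPES pH 7.3, 50 mM NaCl. Resorufin fluorescence (Ex 525/Em 598) read before and after 15 min in the dark.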

[14] = Primary qHTS for inhibitors of SARS-S pseudo-typed particle cell entry (AID 1479145; calls by dose curve; note: series mostly up to about 57 µM; nearly all actives have a fitted effect of over 45% in size); conditions: outcome: dose series up to 57.1 µM unless noted

Chain of Single-stranded DNA cytosine deaminase (Homo sapiens) (Q9GZX7 whole entry, looked up): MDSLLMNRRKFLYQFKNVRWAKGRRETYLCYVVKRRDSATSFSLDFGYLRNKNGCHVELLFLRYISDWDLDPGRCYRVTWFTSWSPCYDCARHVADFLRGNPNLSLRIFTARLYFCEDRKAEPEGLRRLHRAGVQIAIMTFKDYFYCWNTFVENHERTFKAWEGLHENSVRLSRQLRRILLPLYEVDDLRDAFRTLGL
Chain of Calcium and integrin-binding protein 1 (Homo sapiens) (Q99828 whole entry, looked up): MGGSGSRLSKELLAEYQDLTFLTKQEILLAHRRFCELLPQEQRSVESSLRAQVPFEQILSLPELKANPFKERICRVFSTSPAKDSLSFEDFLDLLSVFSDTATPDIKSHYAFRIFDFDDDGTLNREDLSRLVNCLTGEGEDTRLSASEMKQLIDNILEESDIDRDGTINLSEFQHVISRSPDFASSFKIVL

C[N+](C)(C)CC#CCN1CCCC1=O
Potency [1]: inactive
outcome [2]: inactive
Potency [3]: inactive
Potency [4]: inactive
Potency [5]: inactive
Potency [6]: inactive

CC(=O)c1c(O)c(C)c(O)c(Cc2c(O)c3c(c(C(=O)/C=C/c4ccccc4)c2O)OC(C)(C)C=C3)c1O
Potency [1]: inactive
outcome [2]: inactive
outcome [7]: inactive
Potency [3]: inactive

CC(N)c1cccc(Cl)c1Cl (stereo not drawn)
Potency [1]: inactive
outcome [2]: inactive
Potency [3]: inactive
Potency [4]: inactive
Potency [5]: inactive
Potency [6]: inactive

NC(N)=NOCC[C@H](N)C(=O)O
Potency [1]: inactive
outcome [2]: inactive
Potency [3]: inactive
Potency [4]: inactive
Potency [5]: inactive
Potency [6]: inactive

Cc1sc2ccccc2c1CC1=NCCN1
Potency [1]: inactive
outcome [2]: inactive
Potency [3]: inactive
Potency [4]: inactive
Potency [5]: inactive
Potency [6]: inactive

CN(N=O)c1ccc(O)c(O)c1
Potency [1]: inactive
outcome [2]: inactive

C[N+]1(C)C2CCC1CC(OC(=O)c1c[nH]c3ccccc13)C2 (stereo not drawn)
Potency [1]: inactive
outcome [2]: inactive
Potency [3]: inactive
Potency [4]: inactive
Potency [5]: inactive
Potency [6]: inactive

c1ccc2cc(CC3=NCCN3)ccc2c1
Potency [1]: inactive
outcome [2]: inactive
Potency [3]: inactive
Potency [4]: inactive
Potency [5]: inactive
Potency [6]: inactive

O=C1C[C@@H]2OCC=C3CN4CC[C@]56c7ccccc7N1[C@H]5[C@H]2[C@H]3C[C@H]46
outcome [8]: inactive
outcome [9]: inactive
outcome [10]: inactive
Potency [11]: inactive
Potency [12]: inactive

CCN1C[C@@]2(COC)C3[C@@H](OC)C4[C@@H]1C3([C@@H]1C[C@]3(O)[C@H](OC(=O)c5ccccc5)[C@@H]1[C@]4(OC(C)=O)[C@@H](O)[C@@H]3OC)[C@H](OC)C[C@H]2O
Potency [1]: inactive
outcome [2]: inactive
Potency [3]: inactive
Potency [4]: inactive
Potency [5]: inactive
Potency [6]: inactive

NC(=O)COc1c(F)cc(SCCNS(=O)(=O)c2ccccc2)cc1F
Potency [1]: inactive
outcome [2]: inactive
Potency [3]: inactive
Potency [4]: inactive
Potency [5]: inactive
Potency [6]: inactive

Cc1o[nH]c(=O)c1CC(N)C(=O)O (stereo not drawn)
Potency [1]: inactive
outcome [2]: inactive
Potency [3]: inactive
Potency [4]: inactive
Potency [5]: inactive
Potency [6]: inactive

C[N+]1(C)CCc2cc3c(cc2[C@H]1[C@@H]1OC(=O)c2c1ccc1c2OCO1)OCO3
Potency [1]: inactive
outcome [2]: inactive
Potency [3]: inactive
Potency [4]: inactive
Potency [5]: inactive
Potency [6]: inactive

N[C@@H](Cn1oc(=O)[nH]c1=O)C(=O)O
Potency [1]: inactive
outcome [2]: inactive
Potency [3]: inactive
Potency [4]: inactive
Potency [5]: inactive
Potency [6]: inactive

COc1ccc2[nH]cc(CCN)c2c1
outcome [13]: inactive
outcome [8]: inactive
Potency [1]: inactive
outcome [2]: inactive
Potency [3]: inactive
Potency [5]: inactive
Potency [6]: inactive

CP(=O)(O)C1=CCNCC1
Potency [1]: inactive
outcome [2]: inactive
Potency [3]: inactive
Potency [4]: inactive
Potency [5]: inactive
Potency [6]: inactive

O=[N+]([O-])/C=C/c1ccc2c(c1)OCO2
Potency [1]: 7.08 µM (active)
outcome [2]: inactive
Potency [3]: inactive
Potency [4]: inactive

CC(Cc1ccc(OCC(=O)O)cc1)NCC(O)c1cccc(Cl)c1 (stereo not drawn)
Potency [1]: inactive
outcome [2]: inactive
Potency [3]: inactive
Potency [4]: inactive
Potency [5]: inactive
Potency [6]: inactive

N[C@@]1(C(=O)O)CC[C@@H](C(=O)O)C1
Potency [1]: inactive
outcome [2]: inactive
Potency [3]: inactive
Potency [4]: inactive
Potency [5]: inactive
Potency [6]: inactive

NCC(O)c1cc(O)c(O)cc1F (stereo not drawn)
Potency [1]: inactive
outcome [2]: inactive
Potency [3]: inactive
Potency [4]: inactive
Potency [5]: inactive
Potency [6]: inactive

[Cl-].[Cl][Pt].[NH2-].[NH2-].c1ccncc1
Potency [1]: inactive
outcome [2]: inactive

NCCc1ccc(S(=O)(=O)F)cc1
Potency [1]: inactive
outcome [2]: inactive
Potency [3]: inactive
Potency [4]: inactive
Potency [5]: inactive
Potency [6]: inactive

CCOC(=O)c1ncn2c1[C@@H]1CCCN1C(=O)c1cc(OC)ccc1-2
Potency [1]: inactive
outcome [2]: inactive
Potency [3]: inactive
Potency [4]: inactive
Potency [5]: inactive
Potency [6]: inactive

CCS(=O)(=O)Nc1cccc(C(=C2CCCCC2)c2cnc[nH]2)c1
Potency [1]: inactive
outcome [2]: inactive
Potency [3]: inactive
Potency [4]: inactive
Potency [5]: inactive
Potency [6]: inactive

CCCN(CCC)CCc1ccc(O)c(O)c1
Potency [1]: inactive
outcome [2]: inactive
Potency [3]: inactive
Potency [4]: inactive
Potency [5]: inactive
Potency [6]: inactive

CC12NC(Cc3ccccc31)c1ccccc12 (stereo not drawn)
Potency [1]: inactive
outcome [2]: inactive
Potency [3]: inactive
Potency [4]: inactive
Potency [5]: inactive
Potency [6]: inactive

COc1ccc2[nH]c3c(c2c1)CCNC3
Potency [1]: inactive
outcome [2]: inactive
Potency [3]: inactive
Potency [4]: inactive
Potency [5]: inactive
Potency [6]: inactive

NC(N)=Nc1ccc2[nH]c3c(c2c1)C[C@@]1(O)[C@H]2Cc4ccc(O)c5c4[C@@]1(CCN2CC1CC1)[C@H]3O5
Potency [1]: inactive
outcome [2]: inactive
Potency [3]: inactive
Potency [4]: 79.4 µM (active)
Potency [5]: inactive
Potency [6]: inactive

CC(C)NP(=O)(NC(C)C)OP(=O)(NC(C)C)NC(C)C
Potency [1]: inactive
outcome [2]: inactive
Potency [3]: inactive
Potency [4]: inactive
Potency [5]: inactive
Potency [6]: inactive

CN(C(=O)Cc1ccc(Cl)c(Cl)c1)C(CN1CCCC1)c1cccc(OCC(=O)O)c1 (stereo not drawn)
Potency [1]: inactive
outcome [2]: inactive
Potency [3]: inactive
Potency [4]: inactive
Potency [5]: inactive
Potency [6]: inactive

COc1ccc(OC)c(C(O)C(C)N)c1 (stereo not drawn)
Potency [1]: inactive
outcome [2]: inactive
Potency [3]: inactive
Potency [4]: inactive
outcome [14]: inactive
outcome [9]: inactive
outcome [10]: inactive
Potency [11]: inactive
Potency [5]: inactive
Potency [6]: inactive
